Our source for the z-score and composite z-score values is PubChem BioAssay.

Assay [1] can be described thus: A549 cell viability effects, profiling panel, calcein-AM fluorescence, 48 h, basal (AID 1162). Further: test concentration not given here. The conditions noted are these: higher = more signal.
The nature of assay [2]: adipocyte viability effects, profiling panel, cell-based, 3T3-L1 adipocytes, calcein-AM fluorescence, 48 h, basal (AID 1163). Further: test concentration not given here. Conditions: 3T3-L1 adipocytes viability, higher = more signal.
A short description of assay [3]: HepG2 cell viability effects, profiling panel, calcein-AM fluorescence, 48 h, basal (AID 1164). Further: test concentration not given here. Conditions: higher = more signal.
A short description of assay [4]: MM1S cell viability effects, profiling panel, calcein-AM fluorescence, 48 h, basal (AID 1165).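 Further: viability of MM1S multiple myeloma cells under basal unstimulated conditions; test concentration not given here.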 Conditions: higher = more signal.
The nature of assay [5]: basal RPMI8226 viability, no added stimulus, profiling panel, cell-based, calcein-AM fluorescence, 48 h, PK04 Diversity Set (AID 1166).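 Further: cells grown under basal conditions without added stimulus; test concentration not given here.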 The conditions noted are these: RPMI8226 myeloma viability, higher = more signal.
Assay [6] can be described thus: basal HepG2 mitochondrial membrane potential changes, profiling panel, cell-based, JC-1 fluorescence, 24 h, 100 nL compound (AID 1167). Further: test concentration not given here. The conditions noted are these: higher = more signal.
A short description of assay [7]: basal 3T3-L1 adipocyte mitochondrial potential changes, profiling panel, cell-based, JC-1 fluorescence, 3T3-L1 adipocytes, 24 h, 100 nL compound (AID 1168). Further: test concentration not given here. The conditions noted are these: JC-1 mitochondrial fluorescence, higher = more signal, called active from +8 up or from −8 down.
Assay [8] is described as follows: basal RPMI8226 mitochondrial membrane potential changes, profiling panel, cell-based, JC-1 fluorescence, 24 h, 100 nL compound (AID 1169). Further: test concentration not given here. The conditions noted are these: RPMI8226 myeloma, JC-1 mitochondrial potential fluorescence, higher = more signal.
Assay [9] can be described thus: basal MM1S mitochondrial membrane potential changes, profiling panel, cell-based, JC-1 fluorescence, 24 h, 100 nL compound (AID 1170). Further: test concentration not given here. The conditions noted are these: higher = more signal.
Assay [10] is described as follows: A549 lung cancer cell viability effects, profiling panel, resazurin fluorescence, 24 h, PK04 Diversity Set (AID 1171). Further: test concentration not given here. Conditions: higher = more signal, called active from +8 up or from −8 down. In general terms: Alamar Blue is a resazurin reagent that responds to reducing activity.
Assay [11] can be described thus: HepG2 liver cancer cell viability effects, profiling panel, resazurin fluorescence, 24 h, PK04 Diversity Set (AID 1172). Further: test concentration not given here. Conditions: higher = more signal.
The nature of assay [12]: basal S. cerevisiae growth modulation, no modifier, primary screen, OD600, strain BY4716, 24 h, basal condition (AID 1173). Conditions: OD600, 24 h, higher = more signal, called active from +8 up or from −8 down.
The nature of assay [13]: MM1S myeloma cell viability, profiling panel, resazurin fluorescence, basal, 24 h, PK04 Diversity Set (AID 1174).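 Further: MM1S multiple myeloma cell line; test concentration not given here.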 The conditions noted are these: higher = more signal, called active from +8 up or from −8 down.
Assay [14] deals with Dihydroorotate dehydrogenase (quinone), mitochondrial (Plasmodium falciparum (isolate 3D7)) (UniProt Q08210). Nature of the assay: PfDHODH enzyme inhibitors, primary screen, biochemical, C-terminal His tag, absorbance 600 nm (AID 1175).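 Further: recombinant parasite enzyme with a five histidine tag at its C terminus; test concentration not given here.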 The conditions noted are these: DCIP absorbance 600 nm, higher = more signal, called active from +8 up or from −8 down.
Chain of Dihydroorotate dehydrogenase (quinone), mitochondrial (Plasmodium falciparum (isolate 3D7)) (Q08210 whole entry, looked up): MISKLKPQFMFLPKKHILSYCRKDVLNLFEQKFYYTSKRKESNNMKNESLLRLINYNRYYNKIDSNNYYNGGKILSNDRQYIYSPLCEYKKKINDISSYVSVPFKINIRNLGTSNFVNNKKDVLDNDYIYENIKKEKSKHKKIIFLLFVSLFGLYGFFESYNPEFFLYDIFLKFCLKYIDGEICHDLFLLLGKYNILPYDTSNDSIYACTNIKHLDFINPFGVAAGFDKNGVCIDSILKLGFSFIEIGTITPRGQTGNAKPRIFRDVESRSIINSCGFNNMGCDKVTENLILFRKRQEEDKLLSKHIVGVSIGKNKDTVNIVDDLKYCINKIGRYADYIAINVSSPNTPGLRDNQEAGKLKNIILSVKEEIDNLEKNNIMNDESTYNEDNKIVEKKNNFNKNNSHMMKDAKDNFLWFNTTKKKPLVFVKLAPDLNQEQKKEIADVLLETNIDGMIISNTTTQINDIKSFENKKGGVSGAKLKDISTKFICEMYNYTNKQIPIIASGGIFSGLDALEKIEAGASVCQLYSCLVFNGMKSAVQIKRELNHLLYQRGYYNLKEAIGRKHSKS
Assay [15] is described as follows: P. aeruginosa biofilm formation inhibitors, primary screen, strain PAO1, LB-PBS medium, absorbance 600 nm (AID 1176). Further: test concentration not given here. The conditions noted are these: P. aeruginosa PAO1 growth/biofilm, A600, 12 h; higher = more signal.
A short description of assay [16]: S. cerevisiae RM11-1a growth modifiers, primary screen, strain RM11-1a, OD600, basal, 24 h (AID 1177).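 Further: cultures grown under basal conditions with no added stressor; test concentration not given here.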 Conditions: OD600, 24 h, higher = more signal, called active from +8 up or from −8 down.
Assay [17] is described as follows: E. coli acrAB mutant growth effects, primary screen, E. coli filamentation inducers, strain DRC39, OD650, 24 h (AID 1178).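 Further: growth measured as culture turbidity by optical density at 650 nm; test concentration not given here.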 The conditions noted are these: higher = more signal, called active from +8 up or from −8 down.
Assay [18] can be described thus: E. coli acrAB mutant growth effects, primary screen, E. coli filamentation inducers, strain DRC39, OD650, 48 h (AID 1179).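 Further: screen aims at cell division blockers that make cells filament.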 The conditions noted are these: E. coli DRC39 delta-acrAB growth, higher = more signal, called active from +8 up or from −8 down.
Assay [19] is described as follows: RPMI8226 myeloma cell viability, profiling panel, resazurin fluorescence, basal, 24 h, PK04 Diversity Set (AID 1180).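 Further: RPMI8826 multiple myeloma cell line at 5000 cells per well; test concentration not given here.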 The conditions noted are these: higher = more signal.
For assay [20], the target named is E3 ubiquitin-protein ligase XIAP (Homo sapiens) (UniProt P98170). Put plainly: XIAP binders, primary screen, biophysical, small-molecule microarray, fluorescence 635 nm (AID 1181).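 Further: score merges 667 nm emission and signal to noise over triplicate slides.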 The conditions noted are these: small-molecule microarray binding, higher = more signal.
Chain of E3 ubiquitin-protein ligase XIAP (Homo sapiens) (P98170 whole entry, looked up): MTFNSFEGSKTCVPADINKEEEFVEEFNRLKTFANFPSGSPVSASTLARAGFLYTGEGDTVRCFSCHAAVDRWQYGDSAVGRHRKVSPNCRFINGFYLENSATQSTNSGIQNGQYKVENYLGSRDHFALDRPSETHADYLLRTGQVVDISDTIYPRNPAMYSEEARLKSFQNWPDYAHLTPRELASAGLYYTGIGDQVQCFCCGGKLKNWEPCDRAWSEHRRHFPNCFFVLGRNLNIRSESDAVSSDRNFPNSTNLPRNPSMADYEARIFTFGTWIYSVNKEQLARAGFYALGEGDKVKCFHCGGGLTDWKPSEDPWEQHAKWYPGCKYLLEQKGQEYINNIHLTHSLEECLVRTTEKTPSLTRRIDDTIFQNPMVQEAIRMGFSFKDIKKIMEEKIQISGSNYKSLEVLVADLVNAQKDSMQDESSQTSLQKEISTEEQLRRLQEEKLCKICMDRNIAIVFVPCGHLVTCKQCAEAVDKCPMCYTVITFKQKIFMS

The source made the active and inactive calls. Unless noted, how the calls were made is not given here.

For `COC(=O)[C@@H]1N=C(c2ccc(OCCCO)cc2)O[C@@H]1C`, the z-score in [1] was 0.0963; in assay [2], -0.317; in [3], 0.958; in assay [4], 0.916; in assay [5] it was -0.086; in assay [6], 0.5. The z-score in assay [7] was 0.797 (inactive); in assay [8] it was -0.155; in [9], -1; in [10], -0.155 (inactive); in assay [11], 0.38; in [12], 0.0443 (inactive). The z-score is -0.341 (inactive) in assay [13]; -0.689 (inactive) in [15]; 0.895 (inactive) in assay [16]; 0.52 (inactive) in assay [17]; 1.13 (inactive) in [18]; 0.945 in assay [19]. In addition, the figures for the composite z-score in [14] and in [20] were -0.403 (inactive) and 0.105, respectively.

As for `CCCC1(C(=O)OC)C=C2C(=C(C)C(=O)C2C)CN1` (stereo not given), the z-score in assay [1] was -1.48; in assay [2] it was -1.07; in assay [3] it was -0.806; in assay [4] it was -0.44; in assay [5] it was -1.03; in assay [6], -1.96. Also, the z-score was -1.16 (inactive) in assay [7]; -0.0212 in [8]; -0.974 in assay [9]; -0.727 (inactive) in assay [10]; -1.11 in [11]; 1.99 (inactive) in [12]. Also, the z-score in assay [13] was -1.23 (inactive); in assay [15] it was 0.343 (inactive); in assay [16] it was 0.338 (inactive); in assay [17], -0.715 (inactive); in assay [18] it was 0.0101 (inactive); in [19] it was -1.88. The composite z-score in assay [14] was -1.8 (inactive); in [20], 0.258.

For `CC1CC/C=C\[C@H]2OC34C=CCN(C(C)(C)C)C(=O)[C@H]3N(CCCCCO)C(=O)[C@@H]4C2C(=O)O1` (stereo not given in full), the z-score was 0.0683 in assay [1]; 0.525 in assay [2]; 0.0474 in assay [3]; 0.719 in assay [4]; -0.561 in [5]; -0.589 in assay [6]. Further, the z-score in assay [7] is -0.226 (inactive); in assay [8], 0.592; in assay [9], -0.203; in assay [10], -0.146 (inactive); in [11], -0.643; in [12], 0.349 (inactive). In addition, the z-score is 0.285 (inactive) in assay [13]; 0.121 (inactive) in assay [15]; -0.202 (inactive) in assay [16]; 0.338 (inactive) in assay [17]; 0.338 (inactive) in [18]; 0.0992 in [19]. The composite z-score in assay [14] was 0.797 (inactive); in [20], -0.102.

For `CCCCC(O)C1C=CC2C(=O)N(C)C(=O)C2N1N(c1ccccc1)c1ccccc1` (stereo not given), the z-score is -0.646 in [1]; -1.68 in [2]; 0.821 in [3]; -0.769 in [4]; -0.938 in assay [5]; -1.19 in assay [6]. Moreover, the z-score in assay [7] was -1.3 (inactive); in assay [8], -0.198; in assay [9] it was -0.497; in [10], -0.7 (inactive); in assay [11] it was -0.682; in [12], 0.512 (inactive). Also, the z-score in assay [13] was -1.65 (inactive); in assay [15], 1.26 (inactive); in assay [16] it was 0.46 (inactive); in assay [17], -0.447 (inactive); in [18], -0.251 (inactive); in assay [19], -1.05. For the same compound, the composite z-score in assay [14] is -0.226 (inactive); in [20], 0.001.

For `O=C1NC(=O)C2C1C=CC(C(O)c1ccco1)N2Nc1ccc(Cl)cc1Cl` (stereo not given), the z-score in [1] is -0.396; in assay [2], -0.792; in assay [3] it was -1.16; in [4], -1.57; in assay [5] it was -0.941; in assay [6], -1.96. Further, the z-score in assay [7] is -0.298 (inactive); in assay [8] it was -0.977; in assay [9], -0.218; in [10], -2.08 (inactive); in assay [11], -2.04; in assay [12], -17 (active). The z-score was -1.41 (inactive) in [13]; 0.711 (inactive) in assay [15]; -5.34 (inactive) in assay [16]; -0.725 (inactive) in assay [17]; -1.86 (inactive) in [18]; -1.28 in assay [19]. For the same compound, the composite z-score in assay [14] is 0.893 (inactive); in [20] it was 0.257.

Take `CCCCN1CC=CC23O[C@@H]4/C=C\CCC(C)OC(=O)C4[C@H]2C(=O)N(CCCO)[C@@H]3C1=O` (stereo not given in full): the z-score in [1] was -0.615; in assay [2] it was 1.57; in assay [3], -0.241; in assay [4] it was 1.04; in assay [5] it was -0.386; in assay [6], -0.534. Further, the z-score was 0.276 (inactive) in assay [7]; 0.635 in [8]; 0.71 in [9]; -0.523 (inactive) in assay [10]; 0.0917 in assay [11]; 1.04 (inactive) in assay [12]. In addition, the z-score in assay [13] is 0.0853 (inactive); in assay [15] it was -0.112 (inactive); in [16] it was 0.487 (inactive); in assay [17], 0.0475 (inactive); in [18] it was -0.154 (inactive); in assay [19], 0.79. Further, the composite z-score in [14] is -0.0558 (inactive); in assay [20] it was -0.267.

Consider `COCCOC(=O)N1C(=O)[C@@]2(c3cc(C#CCNC(N)=O)ccc31)[C@H](C(N)=O)[C@H]1C(=O)O[C@H](c3ccccc3)[C@H](c3ccccc3)N1[C@@H]2c1ccccc1OCCO`, for which the z-score in [1] is 0.533; in assay [2], 0.0371; in assay [3], -0.362; in assay [4], -1.24; in [5], 0.458; in assay [6] it was -2.02. In addition, the z-score was -0.278 (inactive) in assay [7]; -0.159 in assay [8]; 0.244 in assay [9]; 0.291 (inactive) in [10]; -0.281 in assay [11]; 0.407 (inactive) in assay [12]. The z-score in [13] is -0.126 (inactive); in assay [15], 0.986 (inactive); in assay [16], 1.59 (inactive); in assay [17], -0.0653 (inactive); in [18] it was -0.0752 (inactive); in assay [19], -0.0771. Also, the results for the composite z-score in [14] and in [20] were -0.235 (inactive) and -0.135, respectively.

Take `COC(=O)C1=CC(CCCO)=CC(c2cccs2)N(Cc2cccc(OC(F)(F)F)c2)C=C1C(=O)OC` (stereo not given): the z-score was -0.855 in assay [1]; 0.543 in [2]; 0.896 in assay [3]; -2.69 in assay [4]; -3.76 in [5]; 0.996 in [6]. Besides, the z-score in assay [7] is 0.000649 (inactive); in [8], -0.786; in assay [9], -0.512; in [10] it was -0.257 (inactive); in assay [11], -0.872; in assay [12] it was -0.487 (inactive). Also, the z-score is -1.46 (inactive) in [13]; 0.82 (inactive) in [15]; 0.0036 (inactive) in assay [16]; 0.581 (inactive) in [17]; 0.153 (inactive) in assay [18]; -1.16 in assay [19]. Besides, the composite z-score was -3.05 (inactive) in assay [14] and -0.0756 in [20].
